# What was measured:
# [1] = molecular target: Tyrosine-protein kinase CSK (Homo sapiens) (UniProt P41240); conditions: at 1 µM;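 further: each value is an averaged inhibition reading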
# [2] = molecular target: T1, Discoidin domain-containing receptor 2 (Homo sapiens) (UniProt Q16832); conditions: at 0.1 µM
# T1 sequence (whole entry): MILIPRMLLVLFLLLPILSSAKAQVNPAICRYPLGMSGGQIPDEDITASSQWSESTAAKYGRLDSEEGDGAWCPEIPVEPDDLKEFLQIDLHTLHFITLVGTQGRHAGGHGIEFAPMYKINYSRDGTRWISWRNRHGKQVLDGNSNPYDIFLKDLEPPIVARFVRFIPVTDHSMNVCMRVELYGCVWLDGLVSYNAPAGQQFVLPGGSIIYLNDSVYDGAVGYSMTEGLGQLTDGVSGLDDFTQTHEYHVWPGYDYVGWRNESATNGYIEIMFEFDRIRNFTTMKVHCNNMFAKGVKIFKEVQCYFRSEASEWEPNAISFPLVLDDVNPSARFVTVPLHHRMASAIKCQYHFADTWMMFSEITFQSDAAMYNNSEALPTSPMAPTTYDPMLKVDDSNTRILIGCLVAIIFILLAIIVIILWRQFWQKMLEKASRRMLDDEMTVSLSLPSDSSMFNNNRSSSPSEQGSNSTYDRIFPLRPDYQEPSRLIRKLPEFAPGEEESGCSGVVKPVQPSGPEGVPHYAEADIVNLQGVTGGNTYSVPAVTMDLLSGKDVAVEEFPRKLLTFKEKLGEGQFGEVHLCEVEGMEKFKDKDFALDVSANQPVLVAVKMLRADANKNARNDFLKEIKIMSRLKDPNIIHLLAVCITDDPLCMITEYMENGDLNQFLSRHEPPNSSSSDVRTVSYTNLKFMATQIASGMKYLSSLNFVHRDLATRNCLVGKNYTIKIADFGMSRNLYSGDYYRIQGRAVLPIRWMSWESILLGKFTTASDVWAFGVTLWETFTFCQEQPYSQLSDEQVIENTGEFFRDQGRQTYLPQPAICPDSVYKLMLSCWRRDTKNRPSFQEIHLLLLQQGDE
# [3] = molecular target: T1, Discoidin domain-containing receptor 2 (Homo sapiens); conditions: at 1 µM
# [4] = molecular target: Epidermal growth factor receptor (Homo sapiens) (UniProt P00533); conditions: at 0.1 µM
# Sequence of Epidermal growth factor receptor (Homo sapiens) (P00533 whole entry): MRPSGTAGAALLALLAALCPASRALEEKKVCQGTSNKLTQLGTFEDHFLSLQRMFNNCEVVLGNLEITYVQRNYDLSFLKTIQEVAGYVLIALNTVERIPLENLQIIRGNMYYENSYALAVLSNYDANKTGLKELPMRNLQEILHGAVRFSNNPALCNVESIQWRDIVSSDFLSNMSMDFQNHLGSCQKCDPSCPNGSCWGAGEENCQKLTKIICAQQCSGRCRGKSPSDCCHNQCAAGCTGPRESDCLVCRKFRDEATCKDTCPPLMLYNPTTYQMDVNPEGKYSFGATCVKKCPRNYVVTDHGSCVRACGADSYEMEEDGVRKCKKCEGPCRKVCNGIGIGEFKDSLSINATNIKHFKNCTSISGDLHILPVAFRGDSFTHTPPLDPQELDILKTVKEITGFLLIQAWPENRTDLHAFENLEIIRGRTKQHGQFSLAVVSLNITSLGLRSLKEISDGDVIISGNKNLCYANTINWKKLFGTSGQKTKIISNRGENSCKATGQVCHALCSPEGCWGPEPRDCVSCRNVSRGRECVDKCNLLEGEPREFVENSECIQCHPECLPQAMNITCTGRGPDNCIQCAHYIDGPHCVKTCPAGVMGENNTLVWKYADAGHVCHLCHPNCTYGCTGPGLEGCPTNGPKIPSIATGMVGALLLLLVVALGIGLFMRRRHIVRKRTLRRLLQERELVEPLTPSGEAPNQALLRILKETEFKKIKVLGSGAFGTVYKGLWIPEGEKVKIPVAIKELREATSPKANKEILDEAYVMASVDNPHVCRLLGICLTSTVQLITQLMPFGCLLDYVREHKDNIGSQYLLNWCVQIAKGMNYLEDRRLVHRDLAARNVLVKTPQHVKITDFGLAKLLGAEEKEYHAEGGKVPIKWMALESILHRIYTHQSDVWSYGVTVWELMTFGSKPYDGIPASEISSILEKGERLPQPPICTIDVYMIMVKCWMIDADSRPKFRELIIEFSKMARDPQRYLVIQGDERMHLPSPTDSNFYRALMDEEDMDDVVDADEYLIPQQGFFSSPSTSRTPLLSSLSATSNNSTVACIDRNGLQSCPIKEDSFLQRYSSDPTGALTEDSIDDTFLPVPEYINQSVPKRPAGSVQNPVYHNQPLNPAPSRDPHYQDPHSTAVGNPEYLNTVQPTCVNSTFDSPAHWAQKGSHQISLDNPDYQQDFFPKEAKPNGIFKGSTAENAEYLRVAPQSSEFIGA
# [5] = molecular target: Epidermal growth factor receptor (Homo sapiens) (UniProt P00533); conditions: at 1 µM
# [6] = system: Epidermal growth factor receptor (Homo sapiens), P00533 [L858R]; conditions: at 0.1 µM
# [7] = system: Epidermal growth factor receptor (Homo sapiens), P00533 [L858R]; conditions: at 1 µM
# [8] = system: Epidermal growth factor receptor (Homo sapiens), P00533 [L861Q]; conditions: at 0.1 µM
# [9] = system: Epidermal growth factor receptor (Homo sapiens), P00533 [L861Q]; conditions: at 1 µM
# [10] = system: Epidermal growth factor receptor (Homo sapiens), P00533 [T790M]; conditions: at 0.1 µM
# [11] = system: Epidermal growth factor receptor (Homo sapiens), P00533 [T790M]; conditions: at 1 µM
# [12] = system: Epidermal growth factor receptor (Homo sapiens), P00533 [L858R,T790M]; conditions: at 0.1 µM
# Sequence of Epidermal growth factor receptor (Homo sapiens), P00533 [L858R,T790M] (P00533 whole entry T790M/L858R, looked up): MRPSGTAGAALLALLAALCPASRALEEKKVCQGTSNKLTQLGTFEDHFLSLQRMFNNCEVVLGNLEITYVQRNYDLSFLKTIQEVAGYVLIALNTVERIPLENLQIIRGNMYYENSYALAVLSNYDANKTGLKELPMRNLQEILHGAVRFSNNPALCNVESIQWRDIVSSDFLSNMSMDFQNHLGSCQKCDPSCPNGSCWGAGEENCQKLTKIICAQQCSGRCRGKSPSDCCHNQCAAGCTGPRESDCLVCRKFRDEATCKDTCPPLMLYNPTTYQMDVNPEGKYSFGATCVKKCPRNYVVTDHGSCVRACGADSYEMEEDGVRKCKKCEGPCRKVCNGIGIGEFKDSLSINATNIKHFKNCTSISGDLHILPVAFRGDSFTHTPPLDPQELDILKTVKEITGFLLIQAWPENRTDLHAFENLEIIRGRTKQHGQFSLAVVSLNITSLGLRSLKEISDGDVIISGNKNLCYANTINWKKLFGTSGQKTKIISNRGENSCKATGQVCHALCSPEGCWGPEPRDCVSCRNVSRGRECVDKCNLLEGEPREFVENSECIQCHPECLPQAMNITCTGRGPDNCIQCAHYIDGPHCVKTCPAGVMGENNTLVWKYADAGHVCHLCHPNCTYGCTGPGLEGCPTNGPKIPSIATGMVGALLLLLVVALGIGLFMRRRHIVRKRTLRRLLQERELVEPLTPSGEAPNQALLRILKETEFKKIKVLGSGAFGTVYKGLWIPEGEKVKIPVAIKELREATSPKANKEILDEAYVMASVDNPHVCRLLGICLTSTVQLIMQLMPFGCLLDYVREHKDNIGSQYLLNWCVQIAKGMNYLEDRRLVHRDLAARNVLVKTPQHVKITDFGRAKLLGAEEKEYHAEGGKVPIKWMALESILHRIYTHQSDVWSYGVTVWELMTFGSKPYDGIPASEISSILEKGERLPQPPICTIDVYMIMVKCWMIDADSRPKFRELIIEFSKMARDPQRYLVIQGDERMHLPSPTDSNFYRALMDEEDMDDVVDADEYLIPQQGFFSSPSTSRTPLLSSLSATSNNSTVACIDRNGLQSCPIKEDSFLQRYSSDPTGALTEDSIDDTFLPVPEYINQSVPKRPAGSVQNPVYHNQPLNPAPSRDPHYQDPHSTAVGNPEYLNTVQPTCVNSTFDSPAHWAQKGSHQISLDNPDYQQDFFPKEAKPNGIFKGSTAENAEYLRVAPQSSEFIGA
# [13] = system: Epidermal growth factor receptor (Homo sapiens), P00533 [L858R,T790M]; conditions: at 1 µM
# [14] = molecular target: Ephrin type-A receptor 2 (Homo sapiens) (UniProt P29317); conditions: at 0.1 µM
# Sequence of Ephrin type-A receptor 2 (Homo sapiens) (P29317 whole entry): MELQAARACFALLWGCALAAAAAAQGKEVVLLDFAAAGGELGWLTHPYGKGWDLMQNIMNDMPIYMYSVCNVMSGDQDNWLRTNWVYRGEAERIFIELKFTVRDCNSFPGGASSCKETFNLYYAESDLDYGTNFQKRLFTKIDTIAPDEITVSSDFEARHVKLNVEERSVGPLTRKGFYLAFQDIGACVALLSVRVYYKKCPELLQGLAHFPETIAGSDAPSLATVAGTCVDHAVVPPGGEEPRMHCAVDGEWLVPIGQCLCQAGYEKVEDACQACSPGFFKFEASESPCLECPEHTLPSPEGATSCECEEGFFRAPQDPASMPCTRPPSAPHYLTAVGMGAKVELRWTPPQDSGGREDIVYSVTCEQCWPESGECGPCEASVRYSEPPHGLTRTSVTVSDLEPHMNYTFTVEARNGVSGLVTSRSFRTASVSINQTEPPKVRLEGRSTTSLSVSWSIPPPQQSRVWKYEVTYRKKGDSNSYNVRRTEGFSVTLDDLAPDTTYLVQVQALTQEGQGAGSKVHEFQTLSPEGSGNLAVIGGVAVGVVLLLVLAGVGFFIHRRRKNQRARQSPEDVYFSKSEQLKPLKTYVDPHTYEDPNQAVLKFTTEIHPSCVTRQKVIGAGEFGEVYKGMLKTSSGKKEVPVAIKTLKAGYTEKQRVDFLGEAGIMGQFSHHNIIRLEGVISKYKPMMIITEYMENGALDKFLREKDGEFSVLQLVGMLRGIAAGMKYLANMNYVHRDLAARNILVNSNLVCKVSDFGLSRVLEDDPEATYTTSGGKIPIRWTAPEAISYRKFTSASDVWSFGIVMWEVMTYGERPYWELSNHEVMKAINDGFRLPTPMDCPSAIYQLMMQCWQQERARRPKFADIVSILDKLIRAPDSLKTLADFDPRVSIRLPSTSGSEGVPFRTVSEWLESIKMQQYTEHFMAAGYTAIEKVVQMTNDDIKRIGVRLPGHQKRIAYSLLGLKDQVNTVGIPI
# [15] = molecular target: Ephrin type-A receptor 2 (Homo sapiens) (UniProt P29317); conditions: at 1 µM
# [16] = molecular target: T2, Ephrin type-A receptor 3 (Homo sapiens) (UniProt P29320); conditions: at 0.1 µM
# T2 sequence (whole entry): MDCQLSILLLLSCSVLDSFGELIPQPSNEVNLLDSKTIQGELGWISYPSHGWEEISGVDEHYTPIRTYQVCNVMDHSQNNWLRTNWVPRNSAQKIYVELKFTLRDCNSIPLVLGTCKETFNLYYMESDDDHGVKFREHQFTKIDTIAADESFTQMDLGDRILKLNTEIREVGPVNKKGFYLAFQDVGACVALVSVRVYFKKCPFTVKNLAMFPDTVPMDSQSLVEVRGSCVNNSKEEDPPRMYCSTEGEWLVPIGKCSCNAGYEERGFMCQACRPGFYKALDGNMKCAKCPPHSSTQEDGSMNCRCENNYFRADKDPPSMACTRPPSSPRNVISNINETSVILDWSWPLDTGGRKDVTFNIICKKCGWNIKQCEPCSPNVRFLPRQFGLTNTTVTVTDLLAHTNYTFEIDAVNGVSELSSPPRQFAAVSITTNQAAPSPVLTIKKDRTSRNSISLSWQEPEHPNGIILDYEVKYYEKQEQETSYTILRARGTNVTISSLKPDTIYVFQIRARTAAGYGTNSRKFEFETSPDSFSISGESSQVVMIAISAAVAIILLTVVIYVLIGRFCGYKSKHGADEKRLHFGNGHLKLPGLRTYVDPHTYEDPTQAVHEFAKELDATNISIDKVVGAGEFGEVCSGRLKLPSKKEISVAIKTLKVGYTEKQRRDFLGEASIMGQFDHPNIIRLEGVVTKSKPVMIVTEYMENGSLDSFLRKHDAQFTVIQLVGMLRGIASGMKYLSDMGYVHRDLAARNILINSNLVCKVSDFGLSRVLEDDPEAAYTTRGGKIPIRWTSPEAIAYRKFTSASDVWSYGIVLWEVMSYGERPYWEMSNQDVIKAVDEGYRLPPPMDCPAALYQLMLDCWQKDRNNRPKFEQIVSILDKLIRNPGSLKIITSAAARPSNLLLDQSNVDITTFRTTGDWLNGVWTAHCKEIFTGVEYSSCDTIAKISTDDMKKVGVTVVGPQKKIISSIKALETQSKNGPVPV
# [17] = molecular target: T2, Ephrin type-A receptor 3 (Homo sapiens); conditions: at 1 µM
# [18] = molecular target: Ephrin type-A receptor 4 (Homo sapiens) (UniProt P54764); conditions: at 0.1 µM
# Sequence of Ephrin type-A receptor 4 (Homo sapiens) (P54764 whole entry): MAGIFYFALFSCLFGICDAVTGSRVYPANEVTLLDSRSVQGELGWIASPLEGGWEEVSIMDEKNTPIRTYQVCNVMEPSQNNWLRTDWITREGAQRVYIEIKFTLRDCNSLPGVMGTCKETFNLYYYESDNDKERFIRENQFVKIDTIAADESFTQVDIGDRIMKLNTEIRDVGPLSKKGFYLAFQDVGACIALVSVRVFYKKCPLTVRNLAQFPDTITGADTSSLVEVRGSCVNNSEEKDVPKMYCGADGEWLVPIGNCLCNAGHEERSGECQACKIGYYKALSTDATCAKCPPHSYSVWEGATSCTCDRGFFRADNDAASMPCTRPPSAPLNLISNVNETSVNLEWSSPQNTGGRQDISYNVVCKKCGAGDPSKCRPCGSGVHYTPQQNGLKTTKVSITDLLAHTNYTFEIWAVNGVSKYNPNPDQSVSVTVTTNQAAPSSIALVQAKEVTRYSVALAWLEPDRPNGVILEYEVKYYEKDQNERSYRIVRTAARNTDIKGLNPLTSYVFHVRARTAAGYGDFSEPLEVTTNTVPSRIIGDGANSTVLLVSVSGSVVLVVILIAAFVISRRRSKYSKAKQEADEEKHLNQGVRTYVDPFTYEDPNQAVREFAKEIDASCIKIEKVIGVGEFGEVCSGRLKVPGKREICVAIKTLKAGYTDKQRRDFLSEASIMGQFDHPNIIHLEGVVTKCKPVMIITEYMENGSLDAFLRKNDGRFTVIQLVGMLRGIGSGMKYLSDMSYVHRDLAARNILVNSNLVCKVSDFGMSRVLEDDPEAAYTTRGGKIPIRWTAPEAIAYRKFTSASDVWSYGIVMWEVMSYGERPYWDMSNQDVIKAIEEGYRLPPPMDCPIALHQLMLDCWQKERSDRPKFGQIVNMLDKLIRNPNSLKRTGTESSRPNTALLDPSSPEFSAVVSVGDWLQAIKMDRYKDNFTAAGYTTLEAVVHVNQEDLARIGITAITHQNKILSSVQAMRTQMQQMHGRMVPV
# [19] = molecular target: Ephrin type-A receptor 4 (Homo sapiens) (UniProt P54764); conditions: at 1 µM
# [20] = molecular target: T3, Ephrin type-B receptor 2 (Homo sapiens) (UniProt P29323); conditions: at 0.1 µM;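 further: reported as mean inhibition of EPHB2, from the GSK PKIS dataset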
# T3 sequence (whole entry): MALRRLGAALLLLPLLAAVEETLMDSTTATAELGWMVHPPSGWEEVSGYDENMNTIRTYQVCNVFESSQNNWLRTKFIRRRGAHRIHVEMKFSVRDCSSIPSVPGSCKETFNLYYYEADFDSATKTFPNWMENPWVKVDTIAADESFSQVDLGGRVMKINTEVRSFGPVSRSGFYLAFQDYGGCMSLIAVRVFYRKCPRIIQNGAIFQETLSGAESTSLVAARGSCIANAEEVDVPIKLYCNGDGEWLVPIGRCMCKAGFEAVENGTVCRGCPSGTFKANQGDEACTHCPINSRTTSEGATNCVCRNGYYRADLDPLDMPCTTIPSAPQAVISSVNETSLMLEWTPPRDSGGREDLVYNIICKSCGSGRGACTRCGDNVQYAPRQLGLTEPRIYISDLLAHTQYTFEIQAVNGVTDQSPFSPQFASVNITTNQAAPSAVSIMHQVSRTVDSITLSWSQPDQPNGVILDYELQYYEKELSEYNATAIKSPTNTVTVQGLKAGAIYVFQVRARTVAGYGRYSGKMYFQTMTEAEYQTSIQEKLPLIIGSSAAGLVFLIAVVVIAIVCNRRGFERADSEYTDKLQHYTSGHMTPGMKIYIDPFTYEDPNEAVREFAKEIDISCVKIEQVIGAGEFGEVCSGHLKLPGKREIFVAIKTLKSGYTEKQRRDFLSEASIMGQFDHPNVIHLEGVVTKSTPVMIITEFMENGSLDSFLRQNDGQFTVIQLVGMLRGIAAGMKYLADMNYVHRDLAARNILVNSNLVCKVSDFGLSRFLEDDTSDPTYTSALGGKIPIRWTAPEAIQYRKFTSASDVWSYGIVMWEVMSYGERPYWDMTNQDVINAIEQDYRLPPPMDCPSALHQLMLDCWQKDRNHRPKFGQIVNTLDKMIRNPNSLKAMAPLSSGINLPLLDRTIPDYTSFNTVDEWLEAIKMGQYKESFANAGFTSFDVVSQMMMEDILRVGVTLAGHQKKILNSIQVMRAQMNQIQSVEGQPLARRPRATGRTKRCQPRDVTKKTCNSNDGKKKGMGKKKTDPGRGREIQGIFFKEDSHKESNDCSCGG
# Sequence of Tyrosine-protein kinase CSK (Homo sapiens) (P41240 2-450 limits assumed): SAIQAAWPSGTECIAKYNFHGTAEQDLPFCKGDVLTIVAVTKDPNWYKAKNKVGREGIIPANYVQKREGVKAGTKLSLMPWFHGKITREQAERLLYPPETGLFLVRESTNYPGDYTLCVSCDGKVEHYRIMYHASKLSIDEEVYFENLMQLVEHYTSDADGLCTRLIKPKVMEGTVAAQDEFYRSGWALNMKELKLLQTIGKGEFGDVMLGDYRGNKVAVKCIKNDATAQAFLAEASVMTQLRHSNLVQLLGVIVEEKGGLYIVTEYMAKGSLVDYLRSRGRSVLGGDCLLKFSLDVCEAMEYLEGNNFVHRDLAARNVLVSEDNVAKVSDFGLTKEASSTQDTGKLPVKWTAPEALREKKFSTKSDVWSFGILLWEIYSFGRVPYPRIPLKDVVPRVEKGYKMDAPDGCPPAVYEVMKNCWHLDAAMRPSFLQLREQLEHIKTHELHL
Structure (SMILES),inhibition [1],inhibition [2],inhibition [3],inhibition [4],inhibition [5],inhibition [6],inhibition [7],inhibition [8],inhibition [9],inhibition [10],inhibition [11],inhibition [12],inhibition [13],inhibition [14],inhibition [15],inhibition [16],inhibition [17],inhibition [18],inhibition [19],inhibition [20]
COc1cc(C)c(NC(=O)CN(C)C)cc1Nc1nc(Nc2cccc(F)c2C(N)=O)c2cc[nH]c2n1,-0.35%,2.03%,0.4%,-1.1%,5.3%,1.75%,6.19%,2.96%,5%,5.98%,30.3%,14.3%,54.2%,0.91%,-1.18%,3.57%,1.85%,6.35%,-1.05%,4.98%
CCn1c(-c2nonc2N)nc2cncc(C(=O)N3CCNCC3)c21,4.45%,1.63%,1.68%,1.08%,2.62%,3.95%,3.98%,3.22%,5.49%,2.68%,3.72%,0.98%,3.56%,1.29%,1.16%,3.57%,2.79%,9.14%,11.3%,10.1%
Cc1nn(C)c2cc(N(C)c3ccnc(Nc4cccc(S(N)(=O)=O)c4)n3)ccc12,22.4%,-2.88%,,5.33%,13.9%,1.02%,16%,2.56%,9.38%,1.34%,7.49%,1.34%,12.7%,1.28%,18.6%,6.82%,16.5%,12.2%,43.7%,7.61%
NS(=O)(=O)c1ccc(N/N=C2\C(=O)Nc3ccc(C(=O)NCCc4c[nH]cn4)cc32)cc1,9.56%,1.41%,5.19%,2%,4.43%,5.09%,5.32%,3.18%,3.48%,2.7%,1.79%,3.11%,5.71%,1.93%,1.88%,7.18%,8.06%,10.7%,16.3%,11.4%
Cn1cc(C=C2C(=O)Nc3cccnc32)c2ccccc21,-0.79%,0.93%,4.03%,,,,,,,,,,,1.74%,0.79%,2.31%,4.83%,5.07%,6.23%,3.99%
COC(=O)Nc1nc2cc(Oc3ccc(NC(=O)Nc4cccc(C(=O)O)c4)cc3)ccc2[nH]1,,8.64%,48.8%,-1.69%,-2.11%,2.63%,2.26%,2.15%,0.36%,1.78%,0.98%,-0.04%,1.58%,-2.05%,-4.67%,-2.34%,-2.49%,4.23%,5.32%,0.25%
CCn1c(-c2nonc2N)nc2c(N3CCCC3)nccc21,-3.39%,0.93%,1.39%,9.47%,13%,-0.34%,-1.9%,0.82%,2.63%,-1.01%,-1.06%,0.11%,0.62%,-5.01%,-4.35%,-5.79%,-2.29%,-6.53%,-8.11%,-2.18%
CS(=O)(=O)CCNCc1nc(-c2ccc3ncnc(Nc4ccc(F)c(Cl)c4)c3c2)cs1,5.64%,7.7%,10.9%,,,,,,,,,,,2.15%,1.65%,2.83%,4.56%,11.7%,21%,13.7%
COc1ccc(COc2ccc(Cc3cnc(N)nc3N)cc2OC)cc1,-3.17%,8.57%,8.13%,-0.51%,5.41%,0.93%,-1.26%,-1.47%,-1.95%,,-2.86%,2.14%,-1.75%,2.27%,2.74%,-0.07%,0.08%,1.25%,-0.14%,1.4%
COc1cc2ncn(-c3cc(OCc4ccccc4C(F)(F)F)c(C(N)=O)s3)c2cc1OC,9.28%,7.36%,7.43%,,3.5%,2.54%,13.5%,3.75%,4.35%,2%,1.9%,3.32%,4.7%,-0.41%,3.23%,-0.35%,7.13%,11.3%,23.3%,14.9%
O=C1Nc2ccc(C(=O)c3ccco3)cc2C1=Cc1cc(Cl)c(O)c(Cl)c1,7.85%,2.1%,6.8%,1.89%,5.16%,4.06%,13.7%,3.88%,19.6%,1.42%,1.86%,1.63%,4.94%,-2.48%,-0.21%,2.92%,6.1%,8.25%,14.3%,10.7%
Cc1cc(O)cc(C)c1/C=C/c1cncc(-c2nn[nH]n2)c1,43.4%,1.73%,6.08%,-1.53%,15.8%,10.4%,56.9%,3.95%,21.2%,2.17%,3.37%,2.15%,2.05%,39.5%,84.4%,12.4%,34.8%,37.4%,87.6%,15.1%

# — ChEMBL document CHEMBL1961873, “Compounds: GSK PKIS; Assays: Nanosyn kinase panel” (2012)
